PMC4336329 (PLoS ONE, 2015)
The campaign covered roughly 310,000 compounds. About 14,000 (4.5%) showed an effect of 50% or more. The effect is printed as a negative number. This is one part of a sample in which strong results are shown more often than they occur.

Target: human ether-à-go-go-related gene (hERG) potassium channel (human, UniProt Q12809)
Assay: primary screen, population patch clamp on CHO cells stably expressing hERG; higher = less effect of the substance
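Further: peak tail current of the secondary pulse compared with the same well before compound.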

human ether-à-go-go-related gene (hERG) potassium channel, sequence (Q12809 whole entry, looked up): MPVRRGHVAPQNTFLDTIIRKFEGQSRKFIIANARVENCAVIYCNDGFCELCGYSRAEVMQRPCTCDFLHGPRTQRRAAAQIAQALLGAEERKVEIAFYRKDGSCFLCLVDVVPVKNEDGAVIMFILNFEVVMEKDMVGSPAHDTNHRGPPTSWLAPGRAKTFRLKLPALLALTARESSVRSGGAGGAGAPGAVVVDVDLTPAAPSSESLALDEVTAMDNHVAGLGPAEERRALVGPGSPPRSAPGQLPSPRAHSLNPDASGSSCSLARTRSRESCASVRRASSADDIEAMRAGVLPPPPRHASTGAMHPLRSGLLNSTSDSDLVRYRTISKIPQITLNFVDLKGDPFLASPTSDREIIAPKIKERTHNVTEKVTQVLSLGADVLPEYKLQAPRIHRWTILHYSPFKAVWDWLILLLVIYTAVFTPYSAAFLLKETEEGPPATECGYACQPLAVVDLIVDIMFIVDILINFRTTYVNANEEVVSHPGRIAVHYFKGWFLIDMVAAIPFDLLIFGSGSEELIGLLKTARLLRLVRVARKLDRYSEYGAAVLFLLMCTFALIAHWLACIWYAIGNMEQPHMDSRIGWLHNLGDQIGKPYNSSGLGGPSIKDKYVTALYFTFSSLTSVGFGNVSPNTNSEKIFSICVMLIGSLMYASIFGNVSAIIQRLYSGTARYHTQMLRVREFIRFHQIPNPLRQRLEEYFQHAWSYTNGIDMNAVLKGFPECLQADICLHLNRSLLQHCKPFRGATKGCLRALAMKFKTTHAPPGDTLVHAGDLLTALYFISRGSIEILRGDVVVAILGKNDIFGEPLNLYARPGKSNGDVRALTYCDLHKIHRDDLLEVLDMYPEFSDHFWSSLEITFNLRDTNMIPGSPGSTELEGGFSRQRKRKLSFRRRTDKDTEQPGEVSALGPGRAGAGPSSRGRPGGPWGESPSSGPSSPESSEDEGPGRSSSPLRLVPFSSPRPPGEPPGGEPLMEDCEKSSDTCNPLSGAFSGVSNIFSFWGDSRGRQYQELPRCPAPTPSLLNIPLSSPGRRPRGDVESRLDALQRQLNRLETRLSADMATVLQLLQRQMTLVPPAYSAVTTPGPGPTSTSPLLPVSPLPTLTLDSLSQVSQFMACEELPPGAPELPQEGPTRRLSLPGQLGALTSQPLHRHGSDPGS

Row | Structure (SMILES) | hERG current change (%, negative = inhibition) at 10uM
1 | CC(C)(C)c1ccc(-c2noc(CCC(N)=O)n2)cc1 | -11%
2 | Cc1c(C(=O)NCCN2C(=O)S/C(=C\c3cccnc3)C2=O)cccc1[N+](=O)[O-] | -45.1%
3 | N#Cc1ccccc1OCC(=O)NCCNC(=O)COc1ccccc1C#N | -10.1%
4 | CCOC(=O)C(CC)Sc1ncnc2nc[nH]c12 (centres unmarked) | -12.4%
5 | CC(NC(=O)c1ccc(OC2CCN(Cc3ccccn3)CC2)cc1)c1ccccc1 (centres unmarked) | -20.3%
6 | CCC(CC)c1nnc(NC(=O)C2CC(=O)N(CCc3ccc(OC)c(OC)c3)C2)s1 (centres unmarked) | -0.537%
7 | Cc1cccn2c(=O)c3cc(C(=O)NCC4CCCO4)c(=N)n(Cc4ccc(F)cc4)c3nc12 (centres unmarked) | -75.7%
8 | CN(Cc1ccc(Cl)cc1Cl)C(=O)c1cc(=O)c2ccccc2o1 | -53.4%
9 | CCCCCNC(=O)C(C)Sc1ccc(Cl)cc1 (centres unmarked) | 10.9%
10 | CCCCN1C=C(C(=O)OC)C(c2ccccc2C(F)(F)F)C(C(=O)OC)=C1 | -1.84%
11 | COCCNC(=S)N1CCN(C(c2ccccc2)c2ccccc2)CC1 | -10.1%
12 | Cc1nc(C)n(CC(O)COc2ccc(C(=O)c3ccccc3)cc2)n1 (centres unmarked) | -6.4%
13 | COc1cccc(OC(=O)N2CCOCC2)c1 | 8.3%
14 | CN(c1ccccc1)c1ncccn1 | 18%
15 | COc1ccccc1NC=C1C(=O)OC(C)(C)OC1=O | -24%
16 | COc1ccc(C(=O)NCC(=O)NCC(=O)OCC(=O)c2ccc(Br)cc2)cc1 | 15.3%
17 | CCN(CCNC(=O)CN1CCN(Cc2ccc(Cl)cc2)C1=O)c1ccccc1 | -52%
18 | O=C(CN1CCN(Cc2cccc(F)c2)CC1)Nc1ccccc1F | -55.9%
19 | CCCc1cc(C(=O)NNC(=S)NCC)c2ccccc2n1 | 18.1%
20 | N#Cc1ccc(-c2ccc(F)cc2)nc1SCC(=O)Nc1sc2c(c1C#N)CCC2 | 4.57%
21 | O=C(Nc1cccc(C(F)(F)F)c1)C1CCCN1S(=O)(=O)c1cccc2cccnc12 (centres unmarked) | -12.4%
22 | CCOC(=O)Cc1csc(NC(=O)CN(C)S(=O)(=O)c2ccc3c(c2)CCC(=O)N3)n1 | -15.9%

Row | Structure (SMILES) | hERG current change (%, negative = inhibition) at 10uM
23 | Cc1ccc(C(=O)N2CCN(c3ccc(NC(=O)Cc4ccccc4)cc3)CC2)cc1 | -71.5%
24 | Cc1cc(N2CCCCCC2)nc2ccccc12.O=C(O)C(=O)O | -56.1%
25 | N#Cc1ccc(N2CCOCC2)nc1 | -0.729%
26 | COC(=O)C(C)Sc1nc2c(c(=O)[nH]c(=O)n2C)n1CCC(C)C (centres unmarked) | -24.6%
27 | COC(=O)C1=C(c2ccc(-c3ccccc3)c(F)c2)C[C@@H]2CC[C@H]1N2C(=O)NC(C)C | -16.8%
28 | Cc1cc(NCCCn2ccnc2)n2nc(C)c(-c3ccccc3)c2n1 | -72.8%
29 | O=C(N/C(=C\c1ccccc1)C(=O)N1CCOCC1)c1cccc(Br)c1 | 18.8%
30 | Cc1ccccc1C(=O)N1CCC(C(=O)N(C)CC(=O)Nc2cccc(F)c2)CC1 | 12.4%
31 | CN(CC(=O)NCc1ccncc1)S(=O)(=O)c1ccc(Br)cc1 | -13.4%
32 | CCN(CC)S(=O)(=O)c1ccc(NC(=O)CSc2ncnc3ccccc23)cc1 | -8.71%
33 | CN(C)S(=O)(=O)c1ccc(C(=O)OCC(=O)Nc2ccccc2OC(F)F)cc1 | -5.82%
34 | O=[N+]([O-])c1ccccc1S(=O)(=O)Nc1ccc(S(=O)(=O)N2CCOCC2)cc1 | 14.7%
35 | Nn1c(SCC(=O)Nc2ccc3c(c2)OCO3)nnc1C1CC1 | 7.91%
36 | c1ccc(CCCN2CCN(c3ccccc3)CC2)cc1 | -61.3%
37 | COc1cccc(-c2nc(C(=O)NCCCN3CCOCC3)cc3c2[nH]c2ccccc23)c1 | -65.3%
38 | CC(=O)NC1=C(NC2CCS(=O)(=O)C2)C(=O)c2ccccc2C1=O (centres unmarked) | 18.4%
39 | Cc1sc(N)c(C(=O)c2ccccc2Cl)c1C | 3.8%
40 | O=C(CN1C(=O)c2ccc([N+](=O)[O-])cc2C1=O)Nc1cc(S(=O)(=O)N2CCOCC2)ccc1Cl | -60.8%
41 | COc1ccc(NC(=O)C2CCCN(c3ncccn3)C2)cc1 (centres unmarked) | 3.4%
42 | CCOc1cc2[nH]c(=O)n(CCCN3CCCC3=O)c(=O)c2cc1OCC | -6.1%
43 | O=C(C1CC(=O)N(c2ccccc2)C1)N1CCC(c2nc3ccccc3[nH]2)CC1 (centres unmarked) | 9.08%
44 | OC(COC(c1ccccc1)c1ccccc1)CN1CCN(c2ccccn2)CC1 (centres unmarked) | -74.7%

Row | Structure (SMILES) | hERG current change (%, negative = inhibition) at 10uM
45 | CN(CC(=O)Nc1ccc(S(=O)(=O)N2CCCC2)cc1)Cc1c(F)cccc1Cl | -7.41%
46 | COc1ccc(N2CCN(C(=O)c3ccc(Br)cc3)CC2)c([N+](=O)[O-])c1 | -72.3%
47 | CCCN(Cc1nnc(-c2ccccc2Cl)o1)C(=O)COc1ccc(Cl)cc1 | -60.5%
48 | Cc1cc(NC(=O)c2cnn3c(C(F)(F)F)cc(-c4ccc(Br)cc4)nc23)no1 | 24.4%
49 | c1ccc(CCN(Cc2ccccc2)Cc2nc(C3CC3)no2)cc1 | 10.2%
50 | FC(F)(F)c1cccc(Cc2noc(CN3CCC(c4ccncc4)CC3)n2)c1 | -66.2%
51 | Cc1ccc(N2CC(C(=O)NCCN3CCOCC3)CC2=O)cc1 (centres unmarked) | 8.92%
52 | NC(=O)CSc1oc(-c2cccs2)nc1S(=O)(=O)c1ccccc1 | -15.5%
53 | O=C(NCCc1c[nH]c2ccccc12)/C(=C\c1cccnc1)NC(=O)c1cccs1 | -17%
54 | CC(/C=C/c1ccco1)=N\NC(=O)CNc1cccc(C)c1 | 18.1%
55 | O=C(/C=C/c1ccc(F)cc1)N1CCCN(C(=O)/C=C/c2ccc(F)cc2)CC1 | -75.6%
56 | CN(Cc1nc(-c2cnccn2)no1)Cc1n[nH]c2c1CCCCC2 | -0.424%
57 | COc1cc(/C=N/NC(=O)C(=O)NCc2cccnc2)cc(OC)c1OC | 5.17%
58 | Cc1cc(S(=O)(=O)NCCN2CCOCC2)ccc1Cl | 21.3%
59 | O=C(CN1CCN(Cc2ccccc2)CC1)N/N=C/c1cccnc1 | -12.8%
60 | CCCC(=O)Nc1cccc(C(=O)Nc2ccccc2OCC)c1 | -14.7%
61 | Cc1cccc(C(=O)N2CCC(c3nc4ccccc4s3)CC2)c1 | -33.7%
62 | Cc1ccc(NC2CCCN(C(=O)c3snnc3C)C2)cc1C (centres unmarked) | 0.46%
63 | Cl.OC(COc1ccc(Cl)c2ccccc12)CN1CCN(c2ccccn2)CC1 (centres unmarked) | -21.9%
64 | CCOc1cc(C2C(C(=O)O)c3cc(OCC)c(OCC)cc3C(=O)N2C)ccc1O (centres unmarked) | 2.69%
65 | Cc1ccc(CN2CCN(/N=C\C=C\c3ccccc3)CC2)cc1 | -72.2%
66 | CC(=O)Nc1ccc(NC(=O)/C=C/c2ccc3c(c2)OCO3)cc1 | 13%

Row | Structure (SMILES) | hERG current change (%, negative = inhibition) at 10uM
67 | CCOc1ccc(C(=O)Nc2c3c(nn2-c2ccc(F)cc2)CS(=O)C3)cc1 (centres unmarked) | -1.14%
68 | COc1ccccc1C(=O)N(CCN(C)C)c1nc2cc(C)cc(C)c2s1.Cl | -82%
69 | CC(CCc1ccccc1)NC(=O)Cc1ccccc1 (centres unmarked) | 2.65%
70 | COc1ccc(N2C(=O)CC(NNC(=O)c3cc(C)oc3C)C2=O)cc1 (centres unmarked) | 23.6%
71 | CCOC(=O)C(=O)N=Nc1c(O)n(C)c2ccccc12 | 18.9%
72 | CN(C(=O)c1ccc(OC2CCN(CCc3ccccc3)CC2)cc1)C1CCOCC1 | -9.93%
73 | COc1ccc(Cl)cc1NC(=O)CN(C)C(=O)c1cc(=O)c2ccccc2o1 | -28%
74 | CC(C)C(=O)N1CCC(Cc2ccccc2)CC1 | 4.6%
75 | Cc1ccc(-c2sc(-c3ccccc3)nc2CC(=O)Nc2ccccc2F)cc1 | 6.09%
76 | COc1ccc(C(=O)NNC(=O)CN2CCC(n3nnc4cc(C(F)(F)F)ccc43)CC2)cc1 | -10.4%
77 | COC(=O)c1ccc(N2CCN(C)CC2)c(NC(=O)COc2ccc(C)cc2)c1 | -20%
78 | COc1cc2ccccc2cc1C(=O)N(CCN(C)C)c1nc2ccc(Br)cc2s1.Cl | 9.85%
79 | CCOc1ccc(NC(=O)CN(C)CC(=O)NC(C)c2ccccc2)cc1OCC (centres unmarked) | 6.58%
80 | COc1ccc2c(c1)C=C(CN1CCN(Cc3ccccc3C)C(CCO)C1)CO2 (centres unmarked) | -25.6%
81 | COc1ccc(CN(CC(=O)NCc2ccc(F)cc2)C(=O)CCC(=O)Nc2ccccn2)cc1 | -28.2%
82 | COc1ccccc1NC(=S)NCC1CCCO1 (centres unmarked) | 8.94%
83 | CN1CCN(Cc2cc(C(C)(C)C)c(O)c(C(C)(C)C)c2)CC1 | -15.1%
84 | Cc1ccc(-n2ncc3c2CCCC3NC(=O)CCc2cnn(C)c2)cc1C (centres unmarked) | 7.27%
85 | CCC(=O)c1ccc(OCC(=O)N2CCc3cc(OC)c(OC)cc3C2)cc1 | -33.2%
86 | O=C1N=C(N2CCOCC2)S/C1=C\c1ccc(-c2ccccc2Cl)o1 | -15.3%
